From PubChem BioAssay (Tox21) come the findings set out here.

Test [1] in a line: qHTS assay to identify small molecule agonists of the estrogen related receptor (ERR) signaling pathway from Tox21 library (AID 1224849; calls by dose curve; also: nearly all actives have a fitted effect of over 15% in size). In short, it runs like this:
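Reporter cells (ERR, NTP source) treated with Tox21 10K compounds 18 h, 37 C. Readout: ONE-Glo luminescence, 30 min RT.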

Test [2] in a line: qHTS RealTime-Glo MT Cell Viability Assay in HepG2 cells - 24 hour (AID 1224867). Also: nearly all actives have a fitted effect of over 50% in size. In short, it runs like this:
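Cells + NanoLuc/prosubstrate dispensed (600 cells/well) → 5 h at 37 C/5% CO2 → compounds in DMSO transferred → 40 h incubation at 37 C, luminescence read at 0, 8, 16, 24, 32, 40 h.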
On the technique in general: In qHTS, concentration-response curves come from the screen itself.

Test [3] is described as follows: qHTS RealTime-Glo MT Cell Viability Assay in HEK293 cells - 32 hour (AID 1224868). Also: nearly all actives have a fitted effect of over 50% in size. Also: potency is read from the fitted curve at half-maximal effect. As to activity change, negative = cytotoxic: top concentration of the series differs between compounds. In short, it runs like this: (§1)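 Tox21 10K qHTS, HEK293, 600 cells/well, RealTime-Glo reagent co-dispensed with cells; 5 h preincubation, compound by pintool, 37 C, luminescence at 0–40 h.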
Test [4] is described as follows: A CellTox Green Cytotoxicity Assay to monitor cytotoxicity in HEK293 cells - 0 hour (AID 1224869). Also: nearly all actives have a fitted effect of over 50% in size. In short, it runs like this: (§2)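 Homogeneous no-lysis format: HEK293 cell suspension mixed with CellTox Green reagent, seeded, incubated 5 h at 37 C/5% CO2, then dosed by pintool with compound in DMSO.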
The nature of test [5]: qHTS RealTime-Glo MT Cell Viability Assay in HepG2 cells - 40 hour (AID 1224870). Also: nearly all actives have a fitted effect of over 50% in size. The method, boiled down: (§3)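 HepG2 cells mixed with RealTime-Glo MT reagents (NanoLuc plus cell-permeant prosubstrate) were seeded at 600 cells/well, incubated 5 h at 37 C/5% CO2, then pinned with compounds in DMSO; nonlytic luminescence tracked viability during 40 h treatment.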
Test [6] can be described thus: A CellTox Green Cytotoxicity Assay to monitor cytotoxicity in HEK293 cells - 40 hour (AID 1224871). Also: nearly all actives have a fitted effect of over 45% in size. The method, boiled down:
as §2

Test [7] is described as follows: qHTS RealTime-Glo MT Cell Viability Assay in HEK293 cells - 16 hour (AID 1224872). Also: nearly all actives have a fitted effect of over 50% in size. Also: potency is read from the fitted curve at half-maximal effect. As to activity change, negative = cytotoxicity: top concentration of the series differs between compounds. The method, boiled down:
as §1

Test [8] can be described thus: qHTS RealTime-Glo MT Cell Viability Assay in HepG2 cells - 8 hour (AID 1224873). Also: nearly all actives have a fitted effect of over 55% in size. In short, it runs like this:
as §3

Test [9] in a line: A CellTox Green Cytotoxicity Assay to monitor cytotoxicity in HEK293 cells - 24 hour (AID 1224875). Also: series mostly up to about 77 µM; nearly all actives have a fitted effect of over 45% in size. The method, boiled down: as §2
Test [10] can be described thus: qHTS RealTime-Glo MT Cell Viability Assay in HEK293 cells - 40 hour (AID 1224874). Also: nearly all actives have a fitted effect of over 50% in size. Also: potency is read from the fitted curve at half-maximal effect. To be noted: RealTime-Glo luminescence; max response: stronger effect = lower value. The method, boiled down:
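Measured as luminescence from the same continuously cultured HEK293 wells at successive time points (0, 8, 16, 24, 32, 40 h) after compound addition. Reagent present from seeding; dosing at 5 h; incubation 37 C.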

A number with no mark means an inactive call. Results filed as inconclusive are left out. The source made the active and inactive calls. Unless noted, calls follow the shape of the dose curve; as a rule, active = well fitted curve in the direction sought with a large enough effect in the repeat runs; inconclusive = weak or mixed curves; inactive = no such curve, though single readings can be large; an effect the other way counts as inactive or inconclusive.
% is scaled to controls: 0 for no effect and ±100 for the full control effect.

As to `Cc1cccc(NC(=S)N(C)C)c1`, the result in test [1], in test [2], in [5] and in test [8] was inactive. For the same compound, the Potency result in test [3], in test [4], in [6], in test [7] and in test [9] was “inactive” throughout.

With `C=C(C)C(=O)OCCCCCCOC(=O)C(=C)C`, the outcome in test [1], in [2], in test [5] and in test [8] was inactive. The Potency entry in [3], in [4], in [7] and in test [9] was “inactive” throughout. Also, the max response in [10] is 6.48%.

With `CN=C(NC#N)NCCSCc1csc(N=C(N)N)n1`, the compound was called inactive in test [1], in test [2], in test [5] and in [8]. Further, the Potency result in test [3], in test [4], in [6], in test [7] and in test [9] was “inactive” each time. Also, the max response in test [10] was 1.73%.

Regarding `CCCOCCOCCOCCO`, the compound was called inactive in test [1], in [2] and in test [5]. Further, the Potency result in test [3], in test [4], in test [6], in [7] and in test [9] was “inactive” throughout. In addition, the max response in test [10] was -22.3%.

Consider `CCCCCCCCCCCCCCCC(=O)NCCO`, for which the compound was classed as inactive in test [1], in [2], in test [5] and in [8]. In addition, the Potency entry in test [3], in test [4], in test [6], in [7] and in test [9] was “inactive” throughout. Also, the max response in [10] is -2.85%.

For `CN(C)CCOCCN(C)CCO`, the result in [1], in test [2] and in test [5] was inactive. Also, the Potency entry in [3], in test [4], in test [6], in [7] and in test [9] was “inactive” each time. In addition, the max response in test [10] is -7.32%.

Regarding `C=C(C)C(=O)OC`, the compound was classed as inactive in test [1], in test [2], in test [5] and in test [8]. The Potency entry in [3], in test [4], in test [7] and in [9] was “inactive” in each case. Further, the max response in [10] is -13.6%.

As to `CC1CCC(C(C)(C)S)C(=O)C1` (centres undefined), the compound was classed as inactive in test [1], in test [2], in test [5] and in test [8]. The Potency in [3] was 3.09 µM (active); in test [7] it was 6.92 µM (active); in [10], 3.09 µM (active). For the same compound, the Potency entry in [4], in test [6] and in [9] was “inactive” throughout.

With `CC(=O)OC[C@H]1O[C@@H](OC(C)=O)[C@H](OC(C)=O)[C@@H]1OC(C)=O`, the outcome in test [1], in test [2], in [5] and in test [8] was inactive. Further, the Potency result in test [3], in test [4], in test [6], in test [7] and in test [9] was “inactive” throughout. Moreover, in test [10], the max response was 5.33%.

Turning to `C=CCOc1c(Br)cc(Br)cc1Br`, the result in [1], in [2] and in [5] was inactive. The Potency entry in [3], in [4], in test [6], in test [7] and in test [9] was “inactive” in each case. In [10], the max response is 2.02%.

As to `O=C(Oc1ccccc1C(=O)O)c1ccccc1O`, the compound was classed as inactive in [1], in test [2] and in test [5]. The Potency result in test [3], in test [4], in [6], in test [7] and in test [9] was “inactive” in each case. In addition, the max response in test [10] is 4.65%.

On to `O=C1c2ccccc2-c2ccccc21`, for which the outcome in test [1], in [2], in test [5] and in test [8] was inactive. In addition, the Potency result in [3], in test [4], in [6], in [7] and in test [9] was “inactive” each time. Also, the max response in test [10] is 1.19%.

With `C=CCOc1c(Br)cc(C(C)(C)c2cc(Br)c(OCC=C)c(Br)c2)cc1Br`, the result in [1], in test [2], in test [5] and in test [8] was inactive. Besides, the Potency result in [3], in [4], in test [6], in [7] and in test [9] was “inactive” each time. The max response in test [10] is 14.4%.

Consider `Cc1c(C(C)C)c(=O)n(-c2ccccc2)n1C`, for which the call in [1], in [2] and in test [5] was inactive. For the same compound, the Potency result in test [3], in test [4], in test [6], in test [7] and in [9] was “inactive” throughout. The max response in [10] is 3.94%.

Regarding `Cc1cccc(Nc2ccncc2S(=O)(=O)NC(=O)NC(C)C)c1`, the outcome in [1], in [2], in test [5] and in [8] was inactive. Also, the Potency result in [3], in [4], in test [6], in [7] and in test [9] was “inactive” each time.

For `CCCCCC1CCCC(=O)O1` (centres undefined), the call in [1], in test [2], in test [5] and in test [8] was inactive. Further, the Potency result in test [3], in test [4], in [6], in test [7] and in [9] was “inactive” throughout. In test [10], the max response is 7.32%.

Turning to `Cn1c(=O)c2c(ncn2CC2OCCO2)n(C)c1=O`, the compound was classed as inactive in test [1], in [2], in test [5] and in test [8]. Also, the Potency result in test [3], in [4], in test [6], in test [7] and in test [9] was “inactive” each time.

Consider `CCCCOC(=O)C(=O)OCCCC`, for which the compound was called inactive in test [1], in test [2] and in [5]. Further, the Potency entry in [3], in test [4], in test [6], in test [7] and in [9] was “inactive” in each case. Besides, the max response in test [10] is 0.934%.

Take `CC(=O)Nc1ccc(C)cc1`: the compound was classed as inactive in test [1], in test [2] and in test [5]. In addition, the Potency entry in test [3], in test [4], in [6], in [7] and in [9] was “inactive” in each case. In addition, the max response in test [10] is -5.67%.

Turning to `O=c1[nH]c(=O)c2ccccc2o1`, the call in test [1], in [2], in [5] and in test [8] was inactive. For the same compound, the Potency result in test [3], in test [4], in [6], in test [7] and in test [9] was “inactive” in each case. Also, in [10], the max response is 1.98%.

As for `Cc1ncc([N+](=O)[O-])n1CC(O)CCl` (centres undefined), the call in test [1], in [2], in test [5] and in test [8] was inactive. In addition, the Potency entry in test [3], in [4], in test [7] and in test [9] was “inactive” each time. Moreover, the max response in test [10] is 3.64%.

For `CN[C@@H]1[C@@H](O)[C@@H](O[C@@H]2[C@H](O)[C@H](O[C@H]3OC(CN)=CC[C@H]3N)[C@@H](N)C[C@H]2N)OCC1(C)O` (some centres undefined), the call in test [1], in [2], in test [5] and in [8] was inactive. Besides, the Potency result in test [3], in test [4], in test [6], in test [7] and in [9] was “inactive” each time.

Turning to `O=CO`, in test [1], the activity change, positive = activation is -1.2% [at 8.39 µM]. Moreover, the figures for the activity change, negative = cytotoxicity in test [2] and in [7] were 0.773% [at 6.97 µM] and 2.46% [at 6.97 µM], respectively. Further, the activity change, negative = cytotoxic was 1.16% [at 6.97 µM] in [3] and 17.5% [at 6.97 µM] in [5]. Besides, the cytotoxicity in test [4] is -3.71% [at 6.97 µM]. Further, the viability change, negative = cytotoxic in [8] was -8.93% [at 6.97 µM]. The max response in test [10] is -0.6%.
